Experimental data: PubChem BioAssay (EPA / NIEHS)
Results filed as inconclusive are left out. Active and inactive are the calls of the source. Rule for the calls: active = hit-call score of the fitted dose curve at least 0.9, where 1 is the maximum; inconclusive = response in the unintended direction; inactive = score below 0.9.

Target: human RAR-related Orphan Receptor beta (RORb), RORB (gene 6096) (UniProt Q92753)
Experiment: ATG_RORb_TRANS: Attagene TRANS-FACTORIAL HepG2 Assay for human RAR-related Orphan Receptor beta (RORb) (AID 2283010)
Experimental: ATG_TRANS is a cell-based, multiplexed-readout assay that uses HepG2, a human liver cell line, with measurements taken at 24 hours after chemical dosing in a 24-well plate.ATG_RORb_TRANS is one of 30 assay component(s) measured or calculated from the ATG_TRANS assay. It is designed to make measurements of mRNA induction, a form of inducible reporter, as detected with fluorescence intensity signals by Reverse transcription polymerase chain reaction (RT-PCR) and Capillary electrophoresis technology.Data from the assay component ATG_RORb_TRANS was analyzed into 1 assay endpoint. This assay endpoint, ATG_RORb_TRANS, was analyzed in the positive analysis fitting direction relative to DMSO as the negative control and baseline of activity. Using a type of inducible reporter, measures of mRNA for gain-of-signal activity can be used to understand the reporter gene at the transcription factor-level as they relate to the gene RORB. Furthermore, this assay endpoint can be referred to as a primary readout, because this assay has produced multiple assay endpoints where this one serves a reporter gene function. To generalize the intended target to other relatable targets, this assay endpoint is annotated to the nuclear receptor intended target family, where the subfamily is orphan.
Human liver HepG2 cells are transiently transfected with multiple reporter transcription units (MRTUs) in 6-well plates using FuGene 6 reagent (Roche; 3 ml FuGene/1 mg DNA). The MRTU constructs are regulated by a cis-regulating element (promoter). […] A major difference between the CIS and TRANS system is that in CIS activities of endogenous TFs are measured, whereas the TRANS assay evaluates changes in activities of exogenous, chimeric NR-Gal4 proteins. […] At the end of 24 hour incubation, total RNA was isolated using TriZol reagent (Invitrogen). The isolated RNA is then reverse-transcribed using oligo(dT) primer and Mo-MLV reverse transcriptase (Invitrogen) with DNAse I (Ambion) treatment for 30 min. The one-tenth of the produced cDNA was amplified by PCR using Taq DNA polymerase (Invitrogen) and two reporter sequence-specific primers. The PCR products were fluorescently labeled by primer extension with 6-arboxyfluorescein (6-FAM) 5'-labeled reporter sequence-specific primer (2 min at 95 C, 20 s at 68 C and 10 min at 72 C) and these products were digested with 5U of HpaI (New England Biolabs) for 2h at 37 C. The fragments were purified using Qiaquick PCR columns (Qiagen), analyzed on an ABI 3130xL genetic analyzer (Applied Biosystems) with peak positions identified by using a set of X-rhodamine (ROX)-labeled MapMarker1000 molecular weight standards (BioVentures). The raw capillary electrophoresis data was processed using Attagraph software (Attagene).

human RAR-related Orphan Receptor beta (RORb), RORB (gene 6096), sequence (Q92753 whole entry, looked up): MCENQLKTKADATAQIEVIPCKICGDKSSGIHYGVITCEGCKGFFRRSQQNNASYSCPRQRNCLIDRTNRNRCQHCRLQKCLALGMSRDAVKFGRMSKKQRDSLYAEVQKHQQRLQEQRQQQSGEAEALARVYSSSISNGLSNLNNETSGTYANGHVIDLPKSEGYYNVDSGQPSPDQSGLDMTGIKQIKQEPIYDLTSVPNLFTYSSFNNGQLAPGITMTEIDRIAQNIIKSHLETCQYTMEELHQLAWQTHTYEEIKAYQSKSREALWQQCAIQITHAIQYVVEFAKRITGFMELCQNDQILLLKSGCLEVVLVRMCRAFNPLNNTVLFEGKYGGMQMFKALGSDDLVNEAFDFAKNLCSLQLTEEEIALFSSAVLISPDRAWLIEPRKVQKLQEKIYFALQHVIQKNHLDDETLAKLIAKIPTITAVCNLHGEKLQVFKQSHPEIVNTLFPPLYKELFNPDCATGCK

outcome, inactive:
O=C(O)CCCC[C@@H]1SC[C@@H]2NC(=O)N[C@@H]21
O=C1CCCCCCCCCCC(=O)OCCO1
CNC(=S)NN
CCN(Cc1cccc(S(=O)(=O)O)c1)c1ccc(C(=C2C=CC(=[N+](CC)Cc3cccc(S(=O)(=O)[O-])c3)C=C2)c2ccccc2)cc1
CC(C)c1ccc2c(C(C)C)cc(C(C)C)c(S(=O)(=O)O)c2c1
Cc1c(C)c([N+](=O)[O-])c(C(C)(C)C)c([N+](=O)[O-])c1C
CC(=O)Oc1ccc(C)cc1
O=C(C=Cc1ccccc1)OCc1ccccc1
CC1(C)S[C@@H]2[C@H](NC(=O)COc3ccccc3)C(=O)N2[C@H]1C(=O)O
Cc1ccc2oc(=O)ccc2c1
Cn1c(=O)[nH]c2ncn(C)c2c1=O
O=[N+]([O-])c1ccc(CO)cc1
CC(C)C1=CC2=CC[C@@H]3[C@](C)(CCC[C@@]3(C)C(=O)O)[C@H]2CC1
OCCNCc1ccccc1
CCC(CC)C(=O)O
CCC(CO)CO
C[C@]12C=CC(=O)C=C1CC[C@@H]1[C@@H]2[C@@H](O)C[C@@]2(C)[C@H]1CC[C@]2(O)C(=O)CO
Cc1cc(C)c(C(=O)O)c(C)c1
C1=Cc2ccccc2C1
CC(C)COC(=O)C=Cc1ccccc1
O=c1[nH]nc(-c2ccc([N+](=O)[O-])o2)o1
Cc1ccc(C(C)c2ccc(C)c(C)c2)cc1C
COC(=O)/C=C/C(C)=C\C=C\C(C)=C\C=C\C=C(C)\C=C\C=C(C)\C=C\C(=O)O
CCCCCC/C=C\CCCCCCCC(=O)O
O=C(c1ccccc1)c1ccc(O)c(O)c1O
C=CCOCC(O)CCl (stereo not given)
C=CC=CC=CCCCCC
O=C1CCCCCCCCCCCCCCCO1
O=C1CCCN1CCO
Cc1cc(C)c(C)c(C)c1
CC(C)c1ccc(C#N)cc1
CC(C)c1ccc2cc(C(C)C)ccc2c1
CCCCC(CC)COC(=O)c1ccccc1 (stereo not given)
O=C(Nc1cccc(C(F)(F)F)c1)c1cc(Br)cc(Br)c1O
COC(=O)c1ccc2cc(C(=O)OC)ccc2c1
CC(CC=O)CCCC(C)(C)O (stereo not given)
NC(=O)OCC(COC(N)=O)c1ccccc1
COc1cc(NC(=O)CC(C)=O)c(OC)cc1Cl
CCCCC(CC)CCC(CC(C)C)OS(=O)(=O)O (stereo not given)
CC(=O)OCC(C)OC(C)=O (stereo not given)
